Assay results taken from PubChem BioAssay (NCI).
Where “and” joins values, the source holds several entries; their conditions need not be identical. Equal entries are not always repeated. This is part of a sample that, as a whole, favours compounds with a hit. Of some 83,000 tested, about 20% had one in any assay.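 In brief: 96-well plates, 48 h treatment, single concentration, percent growth endpoint.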 Calls of active or inactive are those of the source. How the source made its calls: active means growth percent below 10; inactive means the rest.

Columns and labels:
Experiment in all cases: NCI-60 one-dose screen, 48 h (100 = growth as untreated, 0 = no growth, -100 = all killed)
Conditions in all cases: 10 µM unless noted
DU-145 prostate = tested on: DU-145 prostate
K-562 leukemia = tested on: K-562 leukemia
MALME-3M melanoma = tested on: MALME-3M melanoma
MDA-MB-231 breast = tested on: MDA-MB-231 breast
RXF 393 renal = tested on: RXF 393 renal
SF-268 CNS = tested on: SF-268 CNS
SF-295 CNS = tested on: SF-295 CNS
SF-539 CNS = tested on: SF-539 CNS
UACC-257 melanoma = tested on: UACC-257 melanoma
M14 melanoma = tested on: M14 melanoma

Measured: growth

Nc1ccc(S(=O)(=O)F)cc1
inactive: DU-145 prostate 107% | K-562 leukemia 91.8% | MALME-3M melanoma 95.2% | MDA-MB-231 breast 117% | RXF 393 renal 100% | SF-268 CNS 99.8% | SF-295 CNS 102% | SF-539 CNS 103% | UACC-257 melanoma 110% | M14 melanoma 107%

Cc1ccc(S(=O)(=O)n2cc([C@@]3(O)C[C@H](CSC#N)OC3=O)c3ccccc32)cc1
inactive: DU-145 prostate 43.9% | K-562 leukemia 48.5% | MALME-3M melanoma 61.7% | MDA-MB-231 breast 55.3% | RXF 393 renal 50.9% | SF-268 CNS 72.4% | SF-295 CNS 94.8% | SF-539 CNS 51.2% | UACC-257 melanoma 96.1% | M14 melanoma 66.2%

N#Cc1ccc(Cl)cc1
inactive: DU-145 prostate 117% | K-562 leukemia 99.4% | MALME-3M melanoma 115% | MDA-MB-231 breast 108% | RXF 393 renal 120% | SF-268 CNS 108% | SF-295 CNS 113% | SF-539 CNS 108% | UACC-257 melanoma 104% | M14 melanoma 106%

Cc1nc2ccccc2c(=O)n1-c1ccccc1F
inactive: DU-145 prostate 109% | K-562 leukemia 104% | MALME-3M melanoma 112% | MDA-MB-231 breast 107% | RXF 393 renal 96.5% | SF-268 CNS 100% | SF-295 CNS 98.3% | SF-539 CNS 95.4% | UACC-257 melanoma 77% | M14 melanoma 99.4%

C=C[Se]CC(=O)/C=C/c1ccccc1
inactive: DU-145 prostate 87.5% | K-562 leukemia 93.9% | MALME-3M melanoma 97.5% | MDA-MB-231 breast 94.3% | RXF 393 renal 114% | SF-268 CNS 94.8% | SF-539 CNS 95.2% | UACC-257 melanoma 92.7% | M14 melanoma 73.5%
active: SF-295 CNS 3.93%

COc1ccc(/C=C(/C)[N+](=O)[O-])cc1OC
inactive: DU-145 prostate 22.3% and 13.5% | MDA-MB-231 breast 11.3% and 28.8% | SF-295 CNS 98.6% and 104% | SF-539 CNS 15.1%
active: K-562 leukemia 7.3% and 5.18% | MALME-3M melanoma -22.6% and -51.7% | RXF 393 renal -91.1% and -95.7% | UACC-257 melanoma -88.6% and -67.5% | M14 melanoma -52.6% and -61.6%
3.01% (active) and 44.6% (inactive): SF-268 CNS

CC[C@H](C)[C@H](NC(=O)CN(C)C)C(=O)N(C)[C@H](C[C@@H](OC(C)=O)c1nc(C(=O)NC23CC(C(=O)OC)(C2)C3)cs1)C(C)C
active: DU-145 prostate 9.21% | K-562 leukemia 9.47% | MDA-MB-231 breast 1.51% | RXF 393 renal 8.43% | SF-539 CNS -8.6% | M14 melanoma -8.54%
inactive: MALME-3M melanoma 50.9% | SF-268 CNS 21.8% | SF-295 CNS 13.8% | UACC-257 melanoma 46.8%

Cc1cc[c-]cc1.Fc1c[c-]c(-c2ccccn2)c(F)c1.[Pt+2].c1ccc([PH+](c2ccccc2)c2ccccn2)cc1
active: MALME-3M melanoma -2.32%
inactive: DU-145 prostate 59.1% | K-562 leukemia 23.9% | MDA-MB-231 breast 67.8% | RXF 393 renal 32.6% | SF-268 CNS 62.1% | SF-295 CNS 72% | SF-539 CNS 72.3% | UACC-257 melanoma 87.2% | M14 melanoma 62.1%

CC[PH+](CC)CC.O=COC1OC([S-])C(OC=O)C(OC=O)C1OC=O.[Au+] (stereo not given)
active: DU-145 prostate -43.7% | K-562 leukemia -6.71% | MALME-3M melanoma -92.1% | MDA-MB-231 breast -76.3% | RXF 393 renal -91% | SF-268 CNS -78.5% | SF-295 CNS -16.3% | SF-539 CNS -99.2% | UACC-257 melanoma -83.6% | M14 melanoma -63.1%

CC[C@H](C)[C@H](NC(=O)[C@H]1CCCCN1C)C(=O)N(C)[C@H](CCc1nc(C(=O)N[C@@H](Cc2ccccc2)C[C@H](C)C(=O)O)cs1)C(C)C
inactive: MALME-3M melanoma 78.4% | MDA-MB-231 breast 11.2% | RXF 393 renal 31.8% | SF-268 CNS 20.9% | UACC-257 melanoma 53.4%
active: DU-145 prostate 9.58% | K-562 leukemia 6.62% | SF-295 CNS -1.24% | SF-539 CNS -12.9% | M14 melanoma 4.31%

Cc1cc(N(CCCl)CCCl)ccc1C=Nc1ccc(-c2csc(-c3ccccc3)n2)cc1
inactive: DU-145 prostate 68.3% | K-562 leukemia 80.4% | MALME-3M melanoma 115% | MDA-MB-231 breast 90.3% | RXF 393 renal 90.1% | SF-268 CNS 66.7% | SF-295 CNS 66.2% | SF-539 CNS 74.4% | UACC-257 melanoma 86.5% | M14 melanoma 92.6%
